# Screens deposited in PubChem BioAssay by NMMLSC.
# RGS7-Gao reg: RGS7-Galphao binding modulators, primary screen, biochemical, multiplexed bead flow cytometry; binding response (% of control), % at 10 µM; AID 1439, 2008; actives lie on both sides; 220,000 tested, 0.35% active; Guanine nucleotide-binding protein G(o) subunit alpha (Homo sapiens), P09471; in the data active = binding response below about 49% or above about 150%; inconclusive = no clear call, values can overlap the other calls; inactive = in between;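 also: fluorescent Galphao held in activated GDP-AlF4 state binding bead-coupled RGS7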
# Target sequence (P09471 whole entry, looked up): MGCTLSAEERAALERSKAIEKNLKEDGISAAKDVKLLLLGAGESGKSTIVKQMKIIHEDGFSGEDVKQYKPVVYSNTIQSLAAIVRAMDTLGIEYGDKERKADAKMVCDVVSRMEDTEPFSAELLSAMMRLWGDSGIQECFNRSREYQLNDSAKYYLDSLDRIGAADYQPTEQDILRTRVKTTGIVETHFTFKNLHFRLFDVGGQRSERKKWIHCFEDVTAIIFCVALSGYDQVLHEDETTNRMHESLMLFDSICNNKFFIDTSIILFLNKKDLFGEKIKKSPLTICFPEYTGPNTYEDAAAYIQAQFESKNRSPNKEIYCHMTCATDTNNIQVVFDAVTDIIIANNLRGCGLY
# GSH fluor: compound fluorescence on glutathione beads, profiling panel, artefact control, biophysical, 488/530 nm, flow cytometry | GSH beads flow cytometry, compound fluorescence 488/530 nm; active compounds read high | fluorescence (KMESF) at 10 µM | 190,000 tested, 0.25% active; in the data active = fluorescence above about 89;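 also: glutathione beads carrying GST-tagged Bcl family fusion proteins plus one bare bead set; values are compound well signal with DMSO vehicle wells as background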
# RGS4-Gao reg: modulators of RGS4 binding to Galphao, primary screen, biochemical, multiplexed bead flow cytometry; 220,000 tested, 0.33% active; binding response (% of control), % at 10 µM; actives lie on both sides; AID 1415, 2008; in the data active = binding response below about 49% or above about 150%; inactive = in between;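 also: fluorescent Galphao activated with aluminum fluoride binding bead-coupled RGS4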
# RGS16-Gao: modulators of RGS16 binding to Galphao, primary screen, biochemical, human proteins, multiplexed bead flow cytometry. bead-based flow cytometry RGS16-Galphao binding, fluorescence; actives lie on both sides. binding response (% of control), % at 10 µM. 220,000 tested, 0.38% active. AID 1441, 2008;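 also: Galphao activated by GDP with aluminum fluoride before binding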
# Avidin bead fluor: green autofluorescence of compounds with avidin beads – biophysical, 488/530 nm, flow cytometry, artefact control, profiling panel; 220,000 tested, 0.38% active; fluorescence (KMESF) at 10 µM; compound fluorescence 488/530 nm; active compounds read high; in the data active = fluorescence above about 47
# RGS8-Gao reg: RGS8-Galphao binding modulators, primary screen, biochemical, multiplexed bead flow cytometry; response (percent of control binding), % at 10 µM; 220,000 tested, 0.34% active; actives lie on both sides; in the data active = response below about 60% or above about 140%; inactive = in between;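 also: Galphao activated as the GDP aluminium fluoride complex binding bead-coupled RGS8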
# RGS4-Gao HTS: modulators of RGS–Galpha-o binding, primary screen, biochemical, multiplexed beads, flow cytometry, RGS4/7/8/16/19 | shares compounds with RGS16-Gao | multiplexed bead flow cytometry | RGS4–Galpha-o binding response, % at 10 µM | 1,600 tested, 99% active;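 also: fluorescently labeled Galpha-o bound to GDP with aluminium fluoride binding biotinylated RGS beads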
# Avidin counter: disruption of biotin probe capture by avidin, counter-screen for RGS protein interaction modulators, biochemical, flow cytometry, bead-based; shares compounds with RGS16-Gao; streptavidin beads, fluorescein-biotin binding; inhibition, % at 10 µM; 1,700 tested, under 10 active; AID 1783, 2009;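 active = inhibition above 50%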;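 also: median green fluorescence of gated singlet beads compared with DMSO control wells; 0% = DMSO wells and 100% = complete loss of bead fluorescence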
# RGS8-Gao confirm: RGS8-Galphao binding modulators, confirmation, biochemical, multiplexed bead flow cytometry, single concentration; shares compounds with RGS16-Gao; bead-based flow cytometry RGS8-Galphao binding, fluorescence; actives lie on both sides; binding response (% of control), % at 10 µM; 1,700 tested, 3% active; in the data active = binding response below about 72% or above about 130%; inactive = in between;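 also: Galphao activated as GDP AlF4 complex before binding bead RGS8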
# RGS7-Gao confirm: RGS7-Galphao binding modulators, confirmation, biochemical, multiplexed bead flow cytometry, single concentration. shares compounds with RGS16-Gao. bead-based flow cytometry RGS7-Galphao binding; actives lie on both sides. response (percent of control binding), % at 10 µM. 1,700 tested, 7.8% active; in the data active = response below about 75% or above about 130%; inactive = in between;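 also: fluorescent Galphao activated with GDP and aluminum fluoride binding bead-coupled RGS7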
# RGS16-Gao single: modulators of RGS16-Galphao protein binding, confirmation, biochemical, single concentration, multiplexed bead flow cytometry. 1,700 tested, 4% active. shares compounds with RGS16-Gao. bead-based flow cytometry; actives lie on both sides. response (% of control binding), % at 10 µM; in the data active = response below about 74% or above about 130%; inactive = in between;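 also: Galphao activated as the GDP aluminium fluoride complex binding bead-coupled RGS16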
# RGS4-Gao single: modulators of RGS4-Galphao protein binding, confirmation, biochemical, single concentration, multiplexed bead flow cytometry. shares compounds with RGS16-Gao. actives lie on both sides. binding response (% of control), % at 10 µM. 1,700 tested, 4% active. AID 1840, 2009; in the data active = binding response below about 74% or above about 130%; inactive = in between
# RGS19-Gao single: regulators of RGS19-Galphao binding, confirmation, biochemical, single point, multiplexed bead flow cytometry; response (percent of control binding), % at 10 µM; bead-based flow cytometry RGS19-Galphao binding; actives lie on both sides; shares compounds with RGS16-Gao; 1,700 tested, 5% active; in the data active = response below about 50% or above about 160%; inactive = in between;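 also: 100% = no compound control and 0% = blank background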
# Target sequence (P09471 whole entry, looked up): as above
# Target sequence (P49795 whole entry, looked up): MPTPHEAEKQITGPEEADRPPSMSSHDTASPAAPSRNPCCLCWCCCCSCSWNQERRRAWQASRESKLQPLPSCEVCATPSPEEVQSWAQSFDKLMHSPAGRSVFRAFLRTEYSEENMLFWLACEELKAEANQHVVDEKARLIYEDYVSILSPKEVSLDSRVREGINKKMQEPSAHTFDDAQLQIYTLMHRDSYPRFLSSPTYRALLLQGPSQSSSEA
# Starred values were filed as active, the others as inactive; u = inconclusive; x = not tested or not shown; [ ] = another dose, or the depositor's remark. This is a sample that favours compounds with a hit; in the whole collection about 1.2% have one here. Unless noted, no rule for the calls is given here.
SMILES,RGS7-Gao reg,GSH fluor,RGS4-Gao reg,RGS16-Gao,Avidin bead fluor,RGS8-Gao reg,RGS4-Gao HTS,Avidin counter,RGS8-Gao confirm,RGS7-Gao confirm,RGS16-Gao single,RGS4-Gao single,RGS19-Gao single
CCC(=O)c1ccc(OCC(=O)NCCc2ccccn2)cc1,107,19,114,128,17,110,x,x,x,x,x,x,x
CCOc1ccc(C(=O)N[C@H](C(=O)Nc2cccc(S(=O)(=O)N3CCCCC3)c2)C(C)C)cc1,88,7,90,4.6*,4,80,90*,1,103,100,98,102,93
O=C(NCc1ccccn1)c1ccco1,101,8,100,104,22,102,x,x,x,x,x,x,x
CCCSc1nnc2c(n1)OC(c1cccn1C)N(C(C)=O)c1ccccc1-2 (stereo not drawn),103,25,104,108,10,105,x,x,x,x,x,x,x
Cn1c2ccccc2c(=O)c2c(=O)n(Cc3ccco3)c(-c3ccc(C(C)(C)C)cc3)nc21,u,x,103,101,9,99,x,x,x,x,x,x,x
O=C(Nc1ccc(Oc2c(F)c(F)c(F)c(F)c2F)cc1)OC1CCN2Cc3ccccc3N=C12 (stereo not drawn),u,x,99,96,x,98,x,x,x,x,x,x,x
Cc1ccc(-c2c[n+](CC(=O)OCc3ccccc3)c3n2CCC3)cc1,9.5*,13,12*,7.7*,-2,13*,x,-2,103,96,103,99,94
Cc1cccc(C(=O)N[C@H](C(=O)Nc2cccc(S(=O)(=O)N3CCCC3)c2)C(C)C)c1,u,x,109,110,16,103,x,x,x,x,x,x,x
COc1ccc(N2CCN(C(=O)c3ccc(COc4ccc5c(C)cc(=O)oc5c4)cc3)CC2)cc1,158*[activator],24,180*[activator],100,84*,99,x,-1,102,98,102,100,95
CS(=O)(=O)N1CCN(c2ccc(NC(=O)c3ccccc3)cc2)CC1,u,11,100,101,11,100,x,x,x,x,x,x,x
CCOc1ccc(NC(=O)Cn2sc3nc(C)cc(C)c3c2=O)cc1,u,x,98,41,3,82,x,x,x,x,x,x,x
O=C1C2CC=CCC2C(=O)N1Cc1nnc(-c2ccccc2Br)o1 (stereo not drawn),u,x,95,97,10,100,x,x,x,x,x,x,x
Cc1cccn2c(CN3CCCC(c4ccccc4)C3)c(C(=O)N3CCOCC3)nc12 (stereo not drawn),85,9,94,92,2,96,x,x,x,x,x,x,x
NNC(=O)CN1CCN(c2ncc(C(F)(F)F)cc2Cl)CC1,100,12,101,102,23,102,x,x,x,x,x,x,x
CC(C)CNC(=O)COC(=O)CCC(=O)c1ccc(Cl)cc1,99,12,96,81,7,96,x,x,x,x,x,x,x
COCCn1nnnc1C(C(C)C)N1CCC(Cc2ccccc2)CC1 (stereo not drawn),102,24,155*[activator],151,4,87,x,-1,104,104,104,101,92
CSCC[C@H](NC(=O)Nc1ccc(OC(F)(F)F)cc1)C(=O)O,u,x,61,48,5,55*,61*,0,102,99,98,102,97
Cc1ccc(CSCCC(=O)NCCc2ccc(Cl)cc2)cc1,212*[activator],17,188*[activator],212,121*,112,x,2,95,95,95,97,87
O=[N+]([O-])c1ccc(COc2ccccc2/C=N/O)cc1,91,9,89,22*,1,73,89*,0,106,107,105,108,99
Cc1ccc2cc(CCNS(=O)(=O)c3ccc(F)cc3)c(=O)[nH]c2c1C,46*,19,55,50,4,60*,55*,0,99,93,97,97,102
CC12CCC(C(=O)N3CCC(Cc4ccccc4)CC3)(C(=O)C1=O)C2(C)C (stereo not drawn),94,16,97,98,8,96,x,x,x,x,x,x,x
Cc1ccc(S(=O)(=O)N2CCC(C(=O)N3CCC[C@H]3C(=O)NC3CCS(=O)(=O)C3)CC2)cc1 (stereo partly drawn),90,11,85,-65*,15,79,85*,0,101,98,98,99,112
Cc1c(NC(=O)COC(=O)COc2ccc(Nc3ccccc3)cc2)c(=O)n(-c2ccccc2)n1C,155*[activator],14,143,142,11,140*[activator],143*,x,x,x,x,x,x
O=C1CCC(N2C(=O)c3ccccc3C2=O)C(=O)N1 (stereo not drawn),23*,14,37*,49,4,46*,x,-2,100,99,102,103,99
CCc1nc(SCC(=O)c2ccc3c(c2)OCCO3)c2ccccc2n1,111,25,120,242,15,142*[activator],120*,-1,105,106,105,105,97
O=C(NCC(=O)N(Cc1ccccc1)C(C(=O)NC1CCCC1)c1ccco1)c1ccco1 (stereo not drawn),97,29,95,104,12,99,x,x,x,x,x,x,x
COc1ccc2c(c1OC)C(=O)OC2Nc1ccc(S(=O)(=O)N=C(N)N)cc1 (stereo not drawn),u,x,88,92,5,96,x,x,x,x,x,x,x
O=C(CCNC(=O)c1ccco1)NCc1ccccc1,x,43,x,x,x,x,x,0,103,106,106,106,98
